Bioassay records: PubChem BioAssay, National Center for Advancing Translational Sciences (NCATS)
Compounds with a hit are over-represented: about 12% of the library has one in this group of screens.
Sm TGR block: S. mansoni TGR enzyme inhibition. purified TGR, DTNB reduction, TNB absorbance 405 nm. 3% of 360,000 active. Potency, µM (doses to about 114 µM), without a hit: at the highest dose activity change, negative = inhibition, most hits filed as inhibitors. Q962Y6; active = well fitted inhibition curve with a large enough effect; inconclusive = small, poorly fitted or top-dose-only effect; inactive = no such curve, though single readings can be large or run the other way; also: potency is read from the fitted curve at half-maximal effect; % is scaled to controls: 0 for no effect and ±100 for the full control effect; nearly all actives have a fitted effect of over 60% in size
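TGR 20 nM + NADPH 100 uM (dispensed conc.), cpd preinc 15 min RT; start with NADPH (500 uM addition) then DTNB (15 mM addition). Kinetic TNB absorbance, 405 nm filter. Four-parameter Hill fit across titration.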
Shiga inhibitor: Shiga toxin inhibition. inhibition, % at 38.7 µM. AID 2315. 9.2% of 290,000 active. Vero cells, Shiga toxin protein synthesis inhibition reporter; in the data active = inhibition mostly above about 28%, no sharp cut-off; inactive = mostly below about 43%; also: 0% is about no effect
FMDV inh: antivirals against foot and mouth disease virus. Potency, µM (top dose mostly 57.9 µM), for inactives: top-dose activity change, negative = inhibition, hits mostly inhibitors. FMDV antiviral cell-based qHTS. AID 1159524. 1.2% of 410,000 active; calls by dose curve; tested in HEK293T cells; also: read-out not given here; potency is read from the fitted curve at half-maximal effect; % is scaled to controls: 0 for no effect and ±100 for the full control effect; nearly all actives have a fitted effect of over 45% in size
CHX counter: counter-screen hit for Shiga toxin inhibitors, cycloheximide; max response, %; 12% of 300,000 active; cell reporter, cycloheximide protein synthesis inhibition counterscreen; AID 2314; in the data active = max response mostly above about 13%, no sharp cut-off; inactive = mostly below about 14%; also: read at 38.3 µM for the half of the compounds with a filed dose; 0% is about no effect
Active calls of the source: *; u = inconclusive; x = no result shown; [ ] = another dose, or the depositor's remark.

SMILES | Sm TGR block | Shiga inhibitor | FMDV inh | CHX counter
CC(C)Cn1c(N)c(C(=O)COC(=O)c2cc(-c3ccco3)nc3ccccc23)c(=O)n(C)c1=O | 6.3µM* | -5 | u | -3
Clc1ccc(Nc2nc(-c3cccnc3)cs2)cc1 | -22% | 119* | 8% | 41*
CCOC(=O)Cn1nnc(-c2ccc([N+](=O)[O-])cc2)n1 | 0% | 14 | 11% | 11*
O=C(CSc1nnc(-c2ccncc2)n1Cc1ccco1)N1c2ccccc2Sc2ccc(Cl)cc21 | 45µM* | 5 | -26% | -2
CC(C)CC(NC(=O)c1ccco1)C(=O)Nc1ccc2c(c1)OCCO2 (stereo unspecified) | -5% | 84* | 29% | 72*
COc1ccc(NC(=O)Cn2c(=O)oc3cc(S(=O)(=O)N4CCC(C)CC4)ccc32)c(OC)c1 | 0% | x | u | x
Cc1nn(C)c2c1c(C(F)(F)F)cc(=O)n2C(C)C(=O)Nc1ccccc1F (stereo unspecified) | -8% | x | u | x
CCCCC(=O)Nc1cccc(-c2cn3ccccc3n2)c1 | u | 108 | x | 29*
Cn1cc(/C=C/C(=O)c2ccccc2)c2ccccc21 | -18% | 74* | -32% | 41*
CN(C)c1ccc(C2Nc3cccc4cccc(c34)N2)cc1 | 32µM* | 31 | 0% | 11
COc1cccc(NC(=O)[C@H](NC(=O)[C@@H]2Cc3ccccc3CN2)c2ccccc2)c1 | -9% | 38 | 11% | 30*
O=S(=O)(Nc1nc2ccccc2nc1N1CCN(c2ccccn2)CC1)c1ccc(Cl)cc1 | 1% | 38 | -5% | 15*
CCOC(=O)c1cn2nc(SCc3ccccc3)nc2nc1C | -2% | 52* | 23% | 39*
O=C(Cn1c(=O)n(Cc2ccco2)c(=O)c2cccnc21)Nc1ccccc1F | 1% | x | -22% | x
CNC(=O)c1cc2n(n1)CCCN(Cc1ccc(F)cc1)C2=O | 5% | x | -25% | x
O=C(Cc1ccc(Br)cc1)c1ccc(O)cc1O | 3% | 186* | 36% | 49*
O=C(Cc1ccc(Cl)cc1)NN1C(=O)c2ccccc2C1=O | 3% | 2 | -9% | -3
O=[N+]([O-])c1cc2c(cc1/C=N\NS(=O)(=O)c1ccccc1)OCO2 | -16% | -8 | x | -1
Cc1ccc(-c2cnc3cc(C)nn3c2)cc1 | 8% | 47 | -39% | 20
Cc1cccc(NC(=O)c2ccc(F)c(S(=O)(=O)NCc3ccc4c(c3)OCO4)c2)c1 | 3% | x | 3% | x
Cc1cc(-n2nc(C)cc2C)n2nc(C)c(-c3ccc(Cl)cc3)c2n1 | -6% | -14 | -1% | -3
COc1ccc2c(c1)c(=O)c(S(=O)(=O)c1ccc(F)cc1)cn2Cc1ccccc1Cl | 0% | x | -15% | x
CC(C)(C)Nc1nc(Cl)nc(Nc2ccccc2)n1 | -28% | 88* | 12% | 56*
CCCCN(CC)C(=O)Cn1c(=O)n(-c2ccc(OCC)cc2)c(=O)c2c3c(sc21)CCC3 | 0% | x | -4% | x
CCCCOc1ccc(CNC(=O)c2cccc(NC(=O)N3CCSc4ncccc43)c2)cc1 | -8% | x | 22µM* | x
SMILES | Sm TGR block | Shiga inhibitor | FMDV inh | CHX counter
CCOC(=O)c1ccc(COC(=O)c2ccc3c(c2)-c2ccccc2C3=O)cc1 | 8% | -11 | -27% | -3
Cc1ccc(N(C)C(=O)c2noc3c2CCCCC3)cc1C | 10% | x | 8% | x
O=C(NCc1ccc2c(c1)CCN2C(=O)c1ccccc1)c1cc2ccccc2[nH]1 | -2% | x | -21% | x
CCn1cc(/C=C/C(=O)c2ccc(O)cc2)c(C)n1 | 0% | 15 | u | 13*
CCN(CC)c1ccc(NC(=O)c2ccc(Br)o2)c(C)c1 | -16% | 28* | 13% | 16
COc1ccccc1Cn1c(C2CC(=O)N(c3ccccc3OC)C2)nc2ccccc21 (stereo unspecified) | 1% | x | u | x
COc1ccc(CCN2C(=O)CS/C2=N/NC(=O)c2ccccc2F)cc1OC | -4% | 1 | -32% | 4
COc1ccc(/C=N/NC(=S)Nc2ccccc2)cc1 | 1%[57.1 µM] | 75* | 6% | 55*
O=C(NCCC1=CCCCC1)c1cccc(S(=O)(=O)N2CCCCC2)c1 | 2% | x | -10% | x
CCOc1ccc(C(=O)CSc2nc3cc(C(=O)NC4CCCC4)ccc3c(=O)n2CC2CCCO2)cc1 (stereo unspecified) | 7% | x | -6% | x
C/C=C(\C)C(=O)OC(C)(C)[C@H]1Cc2cc3ccc(=O)oc3cc2O1 | 4% | 1 | -20% | -3
COCCN1CCn2c(nc3cc(NC(=O)c4cccs4)ccc32)C1 | 18µM* | 47 | x | 23
COCCC1CCCCN1Cc1nc(N2CCCC2)c2cc(OC)c(OC)cc2n1 (stereo unspecified) | x | x | -2% | x
c1csc(-c2ccc(N3CCOCC3)nn2)c1 | 2% | 27 | -12% | 25*
CN1CCc2c(sc3c2c(=O)n(-c2cccc(Cl)c2)c2nncn32)C1 | x | x | 4% | x
Cc1nn(C(=O)c2cccc(F)c2)c(C)c1S(=O)(=O)N1CCOCC1 | u | x | 0% | x
O=C(NC(=S)Nc1cccnc1Cl)c1ccco1 | u | 55* | 34% | 21*
O=C(N/N=C/c1ccco1)C1CC1c1ccccc1 (stereo unspecified) | u | -4 | 5% | -4
O=C(NNC1CC(=O)N(c2cccc(Cl)c2)C1=O)c1cccs1 (stereo unspecified) | -12% | 39* | 14% | 11
CC(C)CCOc1ccc(Oc2nc(N(C)C)nc(N(C)C)n2)nn1 | -2% | x | -15% | x
CCc1nnc2c(N3CCN(c4cccc(C)c4)C(C)C3)nc3ccccc3n12 (stereo unspecified) | -1% | x | -21% | x
CCC(=NCCN1CCCCC1)c1c(O)n(C)c(=O)n(C)c1=O | u | -6 | -1% | -2
O=C(NNC(=O)c1ccccc1Br)c1ccccc1Cl | 0% | 23 | 6% | 19*
COc1ccc(Cc2nnc(NC(=O)c3ccccc3F)s2)cc1 | 5% | 85* | 18% | 20*
CCCC(=O)Nc1ccc2c(c1)nc1n2CCN(CCOC)C1 | 20µM* | 4 | 3% | 5
SMILES | Sm TGR block | Shiga inhibitor | FMDV inh | CHX counter
CCCCN1C(=O)C(O)(CC(=O)c2ccc(C(C)(C)C)cc2)c2ccccc21 (stereo unspecified) | 1% | x | 0% | x
CCOc1ccc(NC(=O)Nc2cccc(C(=O)O)c2)cc1 | 20% | -11 | 1.6µM* | -1
CCn1ccc(C(=O)Nc2cccc(Cl)c2)n1 | -1% | 106* | 11% | 36*
Cc1nc(-c2ccc(S(=O)(=O)N3CCN(c4cccc(Cl)c4)CC3)cc2)co1 | -3% | x | -14% | x
O=C(Nc1ccc2c(c1)OCO2)c1nn(-c2ccccc2)c(=O)c2ccccc12 | -8% | -8 | -12% | -4
O=C(C[n+]1cc(-c2ccccc2)n2c1CCC2)Nc1nc(-c2ccccc2)cs1 | -7% | 1 | -8% | 12
COc1ccccc1NC(=S)NNC(=O)c1ccc(O)cc1 | 8% | 27 | 69% | 24*
